USP7 block: inhibitors of human USP7 deubiquitinase; Ubiquitin carboxyl-terminal hydrolase 7 (Homo sapiens), Q93009; purified USP7, Ub-rhodamine cleavage fluorescence; inhibition, % at 20 µM; 47,000 tested, 0.3% active; AID 1645854, 2021
USP8 block: inhibitors of human USP8 deubiquitinase | Ubiquitin carboxyl-terminal hydrolase 8 (Homo sapiens), P40818 | purified USP8, Ub-rhodamine cleavage fluorescence, 30 min | inhibition, % at 20 µM | 47,000 tested, 4.2% active | AID 1645853, 2021
USP10 block: inhibitors of human USP10 deubiquitinase. Ubiquitin carboxyl-terminal hydrolase 10 (Homo sapiens), Q14694. 47,000 tested, 1.1% active. inhibition, % at 20 µM. purified USP10, Ub-rhodamine fluorescence, 60 min
UCHL1 inh: inhibitors of human UCHL1 deubiquitinase; inhibition, % at 20 µM; purified UCHL1, Ub-rhodamine cleavage fluorescence; Ubiquitin carboxyl-terminal hydrolase isozyme L1 (Homo sapiens), P09936; 47,000 tested, 0.2% active
Target sequence (P09936 whole entry, looked up): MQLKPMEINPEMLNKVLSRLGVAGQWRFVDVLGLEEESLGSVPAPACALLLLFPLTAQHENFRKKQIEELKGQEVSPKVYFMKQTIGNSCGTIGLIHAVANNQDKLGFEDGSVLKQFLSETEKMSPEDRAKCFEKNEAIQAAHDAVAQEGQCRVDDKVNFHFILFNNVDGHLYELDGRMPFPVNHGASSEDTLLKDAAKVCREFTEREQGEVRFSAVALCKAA
* marks the source's active call; other numbers are inactive results. The list is not random: actives were taken first. Their share in the collection is about 5%. No stated cut-off is given here; in the data, active means inhibition above about 30%; inactive means the rest.

SMILES | USP7 block | USP8 block | USP10 block | UCHL1 inh
COc1ccc(NC(=O)Nc2cccc(-c3nnc(-c4ccccc4)o3)c2)cc1OC | 16 | 14 | 5 | 7
COCCCN1CCS(=O)(=O)c2c(Cl)c(F)nc(Oc3ccccc3F)c21 | -146 | 95* | 13 | 18
CCCCN1CC(C(=O)Nc2ccc(C(=O)Nc3ccc(C(N)=O)cc3)cc2)CC1=O (centres undefined) | 7 | 2 | 41* | 2
Cc1cccc(C(=O)N2CCN(C(=O)c3cc4ccccc4[nH]3)CC2)c1 | -6 | -1 | 0 | 2
Cc1ccnc(-n2c(C)c(C)c3c(=N)n(CCO)cnc32)c1 | -1 | -53 | -4 | -4
CSc1ncccc1C(=O)NC1(O)C(=O)c2ccccc2C1=O | -90 | 83* | 41* | 34*
CC(C)C(=O)N1CCN(C(=O)Nc2ccccc2)CC2(CNC(=O)C2)C1 (centres undefined) | 0 | 0 | -1 | -4
COc1ccc(CN2CC[C@@H]3[C@H]2C(=O)NC[C@H](CCC(=O)NCc2cccnc2)N3C)cc1 | -22 | 63* | 2 | 18
COc1ccccc1NS(=O)(=O)c1cc(C(=O)Nc2cc(C)nn2-c2ccccc2)ccc1Cl | -2 | -80 | -2 | -1
O=C(CCc1ccc(S(=O)(=O)N2CCOCC2)cc1)OCC(=O)c1ccc(-c2ccccc2)cc1 | 10 | 31* | 38* | 1
O=C(c1cc2c(s1)CN(C1CCCC1)C2)N1CCCN(c2ncccn2)CC1 | -8 | 84* | -9 | 0
CCn1c(=O)c(CCC(=O)N2CCN(c3ccccc3)CC2)c(C)c2c(C)nn(-c3ccccc3)c21 | 0 | -1 | 2 | 0
Cc1[nH]c(C(=O)NC2CCCCCC2)c(C)c1S(=O)(=O)N1CCCC1 | 13 | 39* | 8 | 1
O=C1NCCCC1Cc1ccc(-c2cccc(C(=O)N3CCc4ccccc4C3)c2)cc1 (centres undefined) | -4 | 61* | 6 | 5
O=C(NCc1ccc(Br)cc1)c1cc(-c2cccnc2)n[nH]1 | 29 | 90* | 21 | 3
COc1ccc(Cc2nnc(NC(C)c3ccccc3)[nH]c2=O)cc1 (centres undefined) | 15 | 67* | 31* | 4
Cc1noc(NS(=O)(=O)c2ccc(NC(=O)COc3ccc(N(C)C(=O)c4ccc(Cl)cc4)cc3)cc2)c1C | -2 | 5 | 16 | -3
Cn1ccnc1CN1C(=O)CO[C@H]2CN(C(=O)c3ccc(F)cc3)C[C@H]21 | 2 | 5 | 0 | 0
O=C(O)c1cccc2[nH]c(-c3ccc(O)cc3)nc12 | 4 | 41* | 3 | 2
Cn1cc2nc(SCC(=O)NCc3ccccc3Cl)n(CC3CC3)c(=O)c2n1 | -3 | 42* | 3 | -1
Cc1ccc(CN2CC[C@@H]3[C@H]2C(=O)NC[C@H](CCC(=O)NCc2cccnc2)N3C)cc1 | -14 | -64 | 0 | -1
COc1ccc(C(NC(=O)c2nc3n(n2)-c2ccccc2S(=O)(=O)N3)C(C)C)cc1 (centres undefined) | 10 | 9 | 30* | 3
O=c1c2cnc(N3CCOCC3)nc2ccn1Cc1ccccn1 | 2 | 17 | 4 | 0
O=C(N[C@@H]1C[C@@H](Oc2ccccc2)[C@H](O)[C@H]1N1CCCC1)C1CCOCC1 | -1 | 7 | -3 | 0
CCOC(=O)c1ccccc1NC(=O)Cc1c(C)n(C(=O)c2ccc(Cl)cc2)c2ccc(OC)cc12 | -1 | -9 | -2 | 0
SMILES | USP7 block | USP8 block | USP10 block | UCHL1 inh
CCCn1c(-c2ccc(CC)cc2)cn2c(-c3ccccc3)c(-c3ccccc3)nc12 | 9 | 87* | 4 | 8
CCc1nc(-c2cccc(NC(=O)C3CC(=O)N(c4ccc(C)c(C)c4)C3)c2)no1 (centres undefined) | 9 | 39* | 19 | 4
O=C(Nc1cccc(-c2noc(C3CCC3)n2)c1)C1CC(=O)N(c2ccccc2)C1 (centres undefined) | -1 | 42* | 11 | 1
COc1ccc(-c2nnc(NC(=O)CSc3ccc(C)cc3)o2)cc1 | 3 | -315 | -2 | -2
O=C(O)c1cccc(NC(=O)C(Sc2cccc(NC(=O)c3cccc(Cl)c3)c2)c2ccccc2)c1 (centres undefined) | -5 | 3 | 46* | 4
COc1cccc(N2C(=O)CN(S(C)(=O)=O)CC2(C)C(=O)NCc2ccc(C)cc2)c1 (centres undefined) | 1 | 26 | -1 | 3
COc1ccc(C2[C@@H]3CCCC[C@]3(O)CCN2C(=O)Cc2ccccc2)cc1 (some centres undefined) | 3 | -104 | -4 | 0
CC1(C)OC(=O)[C@@]2(C)N[C@]1(C)C[C@@H]2C(=O)Nc1cccc2cccnc12 | 3 | 41* | -2 | 2
O=C(COc1ncnc2cc([N+](=O)[O-])ccc12)NCc1ccc2c(c1)OCO2 | 5 | 66* | 20 | 3
Cc1cc(C)n2ncc(C(=O)NCCc3ccc(Cl)cc3)c2n1 | -7 | -32 | -3 | -1
CCOC(=O)c1noc2ncnc(Nc3ccc4c(c3)OCO4)c12 | 1 | 69* | 0 | 3
O=S1(=O)CCN(Cc2cccnc2)c2c(Oc3ccccc3)nc(F)c(Cl)c21 | -130 | 21 | -1 | 5
CCOc1cccc(-c2noc(-c3nn(-c4ccccc4)ccc3=O)n2)c1 | 21 | 93* | 24 | 7
CCOc1ccccc1NC(=O)CCn1cnc2ccccc2c1=O | 5 | -109 | 3 | 3
CC1Cc2ccccc2N1CC(=O)NCc1ccccc1Cl (centres undefined) | -47 | -39 | -12 | -38
Cc1ccc(Cl)cc1N1CCN(C(=O)CN2C(=O)CCOc3ccccc32)CC1 | -5 | -6 | 1 | -2
CN(C)c1ccc(CNC(=O)c2nnc(C(=O)Nc3ccccc3)s2)cc1 | 18 | 37* | 14 | 0
C=C1CCC2C(C)(CCC=C(C)C)C(OC(C)=O)CCC2(C)C1Cc1c(O)c(C)c(C)oc1=O (centres undefined) | 17 | 15 | 32* | 8
CC1CCN(C(=O)Cn2cc(S(=O)(=O)Cc3cccc(F)c3)c3ccccc32)CC1 | -24 | -1 | 1 | 3
O=C(CCCn1c(=O)c2cc(Cl)ccc2n(CC(=O)Nc2cccc(F)c2)c1=O)NCc1ccco1 | -3 | 30* | 28 | -3
O=C(C1CCN(S(=O)(=O)c2cc(F)ccc2F)CC1)N1CCc2sccc2C1 | -3 | 74* | -4 | 0
CN(C(=O)CCn1ncc2ccccc21)c1nc2c(s1)CCc1occc1-2 | -20 | -214 | 1 | -1
Cn1cc(C(=O)Nc2cccnc2)c2nn(-c3ccccc3)c(=O)c-2c1 | 7 | 31* | 3 | 2
Cc1ccc(-c2nn(-c3ccccc3)c3[nH]c(=O)c(CNCc4ccccc4)cc23)cc1 | -32 | 56* | -13 | -51
CCN1CC[C@@]2(C(=O)N3CCCC3)CCN(C(=O)c3ccccc3)CC[C@@H]12 | 5 | 0 | 0 | 3
CCn1cc(C(=O)N2CCCCCC2)c(=O)c2cc(S(=O)(=O)N3CCCCCC3)ccc21 | -6 | -10 | -4 | -8
CN(C)S(=O)(=O)c1ccc(N/C=C/c2ncc(C(F)(F)F)cc2Cl)cc1 | -1 | 27 | -3 | 1
Cc1cc(C(=O)Nc2ccc3nc(N4CCN(c5ncccn5)CC4)cc(C)c3c2)ccc1[N+](=O)[O-] | 3 | 3 | 3 | 5

Assay outcomes deposited in PubChem by Buhrlage Lab, Dana-Farber Cancer Institute and Novartis Institutes for BioMedical Research (Cambridge, Mass).
